According to PubChem BioAssay (NCI):
This is part of a sample that, as a whole, favours compounds with a hit. Of some 83,000 tested, about 20% had one in any assay.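 For each line, cells grew in 96-well plates with the test compound present at a single concentration for 48 hours.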 Values without a mark were called inactive. Calls of active or inactive are those of the source. Rule for the calls: active = growth percent below 10; inactive = the rest.

Test system: HCC-2998 colon
Test: NCI-60 one-dose screen, 48 h (100 = growth as untreated, 0 = no growth, -100 = all killed)
Details: 10 µM unless noted

Question: How did the growth turn out when `COc1cc(C2CC(c3ccc(C(F)(F)F)cc3)=Nc3c(N)nc(N)nc3N2)ccc1Oc1nc(Nc2ccc(F)cc2)nc(N(C)C)n1` (configuration not stated) was run?
Answer: -17.8% (active)

Question: Which growth does the source give for `COc1ccc2[nH]c(=O)c(CSc3ccccc3Nc3nccc(-c4ccc5c(c4)OCO5)n3)cc2c1` here?
Answer: 110%

Question: Which growth does the source give for `Cc1cc(=O)oc2cc(OCC(O)CNN3C(=O)c4cccc5c(N6CCN(C)CC6)ccc(c45)C3=O)ccc12` (configuration not stated) here?
Answer: 101%

Question: `CC[C@]12C=CCN3CC[C@]4(C(=C(C(=O)OC)C1)Nc1cc(OC)c([C@@H]5[C@H]6O[C@H]6[C@@]6(CC)CC(C(=O)OC)=C7Nc8cc(OC)ccc8[C@@]78CCN5[C@@H]68)cc14)[C@@H]32` was tested. Which growth did it give?
Answer: 112%

Question: With `C#CCCCNCCNc1ccnc2cc(Cl)ccc12` as the compound, how does the growth read?
Answer: 62%

Question: How did the growth turn out when `CCOC(=O)/C(F)=C/C1CC1C(c1ccccc1)c1ccccc1` (configuration not stated) was run?
Answer: 102%

Question: `S=C(NCCc1ccccc1)Nc1ccc(OCc2nc3ccc(Cl)cc3[nH]2)cc1` was tested. Which growth did it give?
Answer: 3.57% (active)

Question: Which growth does the source give for `Cc1ccc(C(=O)C[n+]2cccc3c4ccccc4ccc32)cc1` here?
Answer: 17.4%

Question: For `CCCn1c(NC(=O)c2cccc(C(N)=O)c2)nc2cc(CN3CCCCC3)ccc21`, which growth is on record?
Answer: 116%

Question: `CCC(=O)c1c2c(c3ccc4c5ccccc5ccc4n13)C(=O)c1ccccc1C2=O` was tested. Which growth did it give?
Answer: 65.4%

Question: How did the growth turn out when `O=C1/C(=C/c2cnc(-c3ccccc3)s2)SC(=S)N1Cc1ccc2c(c1)OCO2` was run?
Answer: 102%

Question: How did the growth turn out when `O=c1[nH]c2ccccc2cc1COc1ccc(Nc2nccc(-c3ccc(Cl)cc3)n2)cc1` was run?
Answer: 116%
